This is part of a sample that, as a whole, favours compounds with a hit. Of some 83,000 tested, about 20% had one in any assay.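 Values shown are percent growth following 48 h exposure of cells in 96-well plates to a single concentration of compound; below 10 was considered active.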 Values without a mark were called inactive.
tested on: SF-268 CNS; test: NCI-60 one-dose screen, 48 h (100 = growth as untreated, 0 = no growth, -100 = all killed); conditions: 10 µM unless noted

Compound | growth
CNc1sc(S(=O)(=O)NC)nc1S(=O)(=O)c1ccc(C)cc1 | 103%
COc1cccc(N2CCN(C3=C(Cl)C(=O)c4ncccc4C3=O)CC2)c1 | 84.1%
O=C1[C@@H]2Cc3c([nH]c4ccccc34)[C@@H](c3ccc(Cl)cc3)N2C(=O)CN1C1CCN(Cc2ccccc2)CC1 | 48%
CC(=O)OCCCCN1C=C/C(=C\C(=O)n2ccc3ccccc32)c2ccccc21 | 103%
CN1CCN(c2ccc(Nc3nc(NCCNS(=O)(=O)c4ccc5ccccc5c4)c4sccc4n3)cc2)CC1 | 63.3%
CC1=C(C)C(=O)C(Nc2ccc3c(c2)OCCO3)=C(Br)C1=O | 97.8%
C=C(C)[C@@H]1CC[C@]2(C(=O)NC3CCCCC3)CC[C@]3(C)[C@H](CC[C@@H]4[C@@]5(C)CC[C@H](N)C(C)(C)[C@@H]5CC[C@]43C)[C@@H]12 | 91.6%
CCOC(=O)c1c(NC(=O)c2ccc(C(F)(F)F)cc2)sc2c3c(ccc12)OCN(C)C3 | 63.6%
C#CCN(C)CCCOc1ccc(NCc2ccc(/C=C/C(=O)NO)cc2)cc1Cl | 12.9%
COc1cc(/C=N\NC(=O)c2ccc3nc(-c4ccc(Br)cc4)[nH]c3c2)cc(OC)c1OC | 51.7%
C=C1CCc2nc(SCC(=O)O)ccc2N1 | 103%
CN1CCC[C@]2(C)[C@H]3CC[C@@H]4[C@@H]5[C@H]6OC[C@@]5(CCC6(C)C)CC[C@@]4(C)[C@]3(C)CC[C@H]2C1(C)C | 103%
C=C(C=O)[C@@H]1CC[C@]2(C(=O)O)CC[C@]3(C)C(CC[C@@H]4[C@@](C)(CCC#N)[C@H](C(=C)C=O)CC[C@]43C)[C@@H]12 (stereo not given in full) | 64.9%
NCCNC(=O)c1cccc(COc2ccccc2NC(=O)c2cc(Cl)c(Cl)[nH]2)c1 | 90.2%
COc1ccc(C2c3[nH]c4ccc(Cl)cc4c3CCN2c2oc(CO)nc2C#N)cc1 (stereo not given) | 53.6%
CN(C)c1ccc(-c2cc(-c3c[nH]c4ccccc34)nc(N)c2C#N)cc1 | 52.3%
COc1ccccc1/C=C1\Oc2ccc(O)c(O)c2C1=O | 102%
CCCCCc1ccc(S(=O)(=O)Nc2cc(-c3csc(N)n3)ccc2OC)cc1 | 94.7%
O=C(O)c1ccc(-n2c(=O)n(-c3cccc(C(F)(F)F)c3)c(=O)c3cc(-c4ccc(F)cc4F)ccc32)cc1 | 22.1%
Nn1c(=O)n(-c2cccc(C(F)(F)F)c2)c(=O)c2cc(-c3ccc(F)cc3F)ccc21 | 17.8%

Compound | growth
CCCCN1C(=O)/C(=c2\sc3n(c2=O)C2C(NN=3)N(CC)C(=O)N2CC)c2cc(C)ccc21 (stereo not given) | 87%
CC(C)[C@H]1c2[nH]c3ccccc3c2C[C@H]2C(=O)N(CCCCCCC(=O)NO)CC(=O)N12 | 107%
O=C(N/N=C\c1ccc(F)cc1)c1ccc2nc(-c3ccc(Br)cc3)[nH]c2c1 | 44.8%
NC1[C@H]2CN(c3cnc(C(=O)Nc4cc(F)cc5cccnc45)cn3)C[C@@H]12 (stereo not given in full) | 87.5%
Cc1ccsc1[C@H]1c2[nH]c3ccccc3c2C[C@H]2C(=O)N(CCCCCCC(=O)NO)CC(=O)N12 | 105%
CC(=O)N(O)CCCCCNC(=O)CCC(=O)N(O)CCCCCNC(=O)CCC(=O)N(O)CCCCCN(CCCCCCCCCC[P+](c1ccccc1)(c1ccccc1)c1ccccc1)CCCCCCCCCC[P+](c1ccccc1)(c1ccccc1)c1ccccc1 | 16.2%
O=c1nc(Nc2ccc([N+](=O)[O-])cc2O)sc2ccccc12 | 59.4%
Cc1cc2nc(C(Cl)Cl)nc(-c3ccc(S(=O)(=O)N(C)C)cc3)n2n1 | 67.6%
C/C(CC1(O)C(=O)Nc2ccccc21)=N\O (stereo not given) | 98.3%
C[C@]12CC[C@H]3[C@@H](CC=C4C[C@@H](O)CC[C@@]43C)[C@@H]1CC[C@@H]2[C@](C)(O)CCc1cccnc1 | 70.7%
O=C(CSc1nnc(-c2cccs2)n1-c1ccccc1)Nc1ccccc1F | 93.7%
CC(=C(c1ccc(OCCCN(C)C)cc1)c1ccc(OCCCN(C)C)cc1)c1ccc(Cl)cc1 | 91.7%
O=C(CSc1nc2ccccc2c(=O)n1-c1ccc(Cl)c(Cl)c1)Nc1ccc(S(=O)(=O)Nc2ccc(Cl)nn2)cc1 | 100%
COC(=O)CCSC1=C(C)C(=O)c2ccccc2C1=O | 97.4%
CCc1cc(OC(=O)N2CCC(N3CCCCC3)CC2)ccc1Nc1cc(-c2ccc(-n3cccn3)cc2)[nH]n1 | 75.9%
O=C(Nc1cc(C(F)(F)F)cc(C(F)(F)F)c1)Nc1ccc2oc(=O)ccc2c1 | 21.1%
Cc1ccc2c(n1)C(=O)C(Cl)=C(Nc1ccc(C(=O)OC(C)(C)C)cc1)C2=O | 87.6% [9.25 µM]
Cc1cc(=O)[nH]c(O)c1C#N | 103%
CCN(CC)S(=O)(=O)c1ccc(-c2nc(C(Cl)Cl)nc3cc(C)nn23)cc1 | 56.1%
CNC(=O)Nc1ccc(Nc2cc(-c3ccc(-n4cccn4)cc3)[nH]n2)c(C)c1 | 103%

From PubChem BioAssay (NCI)
